Data as given in PubChem BioAssay (NCI).
The panel holds about 83,000 compounds, 20% with a hit somewhere; the sample as a whole holds those more often.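 In brief: 96-well plates, 48 h treatment, single concentration, percent growth endpoint.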 A number with no mark means an inactive call. Active and inactive are the calls of the source. How the source made its calls: active means growth percent below 10; inactive means the rest.

Assays:
Experiment in all cases: NCI-60 one-dose screen, 48 h (100 = growth as untreated, 0 = no growth, -100 = all killed)
SK-MEL-2 melanoma = settings: 10 µM unless noted
EKVX NSCLC = settings: 10 µM unless noted
SN12C renal = settings: 10 µM unless noted
UO-31 renal = settings: 10 µM unless noted
ACHN renal = settings: 10 µM unless noted
A498 renal = settings: 10 µM unless noted
CCRF-CEM leukemia = settings: 10 µM unless noted
MOLT-4 leukemia = settings: 10 µM unless noted
SR leukemia = settings: 10 µM unless noted
RPMI-8226 leukemia = settings: 10 µM unless noted
OVCAR-8 ovarian = settings: 10 µM unless noted
OVCAR-5 ovarian = settings: 10 µM unless noted
OVCAR-4 ovarian = settings: 10 µM unless noted
SK-OV-3 ovarian = settings: 10 µM unless noted
OVCAR-3 ovarian = settings: 10 µM unless noted
HS 578T breast = settings: 10 µM unless noted
NCI/ADR-RES ovarian = settings: 10 µM unless noted
TK-10 renal = settings: 10 µM unless noted
IGROV1 ovarian = settings: 10 µM unless noted
CAKI-1 renal = settings: 10 µM

SMILES	growth (SK-MEL-2 melanoma)	growth (EKVX NSCLC)	growth (SN12C renal)	growth (UO-31 renal)	growth (ACHN renal)	growth (A498 renal)	growth (CCRF-CEM leukemia)	growth (MOLT-4 leukemia)	growth (SR leukemia)	growth (RPMI-8226 leukemia)	growth (OVCAR-8 ovarian)	growth (OVCAR-5 ovarian)	growth (OVCAR-4 ovarian)	growth (SK-OV-3 ovarian)	growth (OVCAR-3 ovarian)	growth (HS 578T breast)	growth (NCI/ADR-RES ovarian)	growth (TK-10 renal)	growth (IGROV1 ovarian)	growth (CAKI-1 renal)
O=C1c2c(O)cc(O)cc2O[C@@H](c2ccc(O)cc2)[C@@H]1c1c(O)cc(O)c2c(=O)cc(-c3ccc(O)c(O)c3)oc12	117%	91.9%	105%	97.3%	85%	120%	114%	121%	103%	100%	101%	98.6%	97.8%	86.5%	106%	102%	95.7%	–	–	–
O=C(Nc1cccc(-c2nc(-c3ccc(NC(=O)c4cccs4)cc3Cl)no2)c1)Nc1ccc(NC(=O)C2CC2)c(C(F)(F)F)c1	-50.2% (active)	-34.2% (active)	-51.8% (active)	-23.6% (active)	0.236% (active)	-89% (active)	6.43% (active)	-4.78% (active)	-25.9% (active)	–	2.05% (active)	-14.6% (active)	-81.3% (active)	-30.6% (active)	–	-27.1% (active)	45.5%	-28.2% (active)	-40.4% (active)	–
C=C1C(=O)O[C@@H]2C[C@@H](C)/C=C\C(=O)[C@](C)(OC(C)=O)C[C@H](OC(=O)/C(C)=C\C)[C@@H]12	-15.9% (active)	5.52% (active)	–	-88.6% (active)	-75.5% (active)	38.8%	-17% (active)	2.13% (active)	3.84% (active)	-12.6% (active)	-16.1% (active)	-29.5% (active)	18.2%	80.7%	-23.3% (active)	19.1%	10.5%	-61% (active)	-19.7% (active)	-11.1% (active)
C=C1C(=O)O[C@@H]2C[C@@H](C)[C@H](OC)CC(=O)[C@](C)(OC(C)=O)C[C@H](OC(=O)/C(C)=C\C)[C@@H]12	87.5%	83.9%	–	72.4%	5.58% (active)	150%	-12.7% (active)	38.1%	1.2% (active)	68.3%	59%	115%	82.3%	96.8%	21.4%	103%	100%	55.9%	90.1%	41.3%
CC1=CC(=O)CC(C)(C)[C@@]1(O)/C=C/C(C)=C\C(=O)O	-52.4% (active)	-29.6% (active)	-15.1% (active)	-31.6% (active)	-7.21% (active)	-72.7% (active)	0.0714% (active)	-9.99% (active)	0.555% (active)	-28.4% (active)	-11.9% (active)	-25% (active)	-15.9% (active)	-22% (active)	-19.5% (active)	-8.17% (active)	-15.6% (active)	-25.5% (active)	-12.5% (active)	–
Clc1ccc(-c2nc3ccc(/C(=N\N=C\c4ccccc4)c4ccccc4)cc3[nH]2)cc1	96.1%	93.4%	93.4%	83.3%	92.1%	–	–	59.3%	72.9%	54.6%	85.6%	85.6%	77.8%	90.7%	–	99.9%	87.8%	95.9%	104%	–
O=S(=O)(NCCCNc1nccc(-n2cnc3ccccc32)n1)c1ccc(F)cc1	85.8%	61.2%	89%	59.3%	81.1%	70.6%	49.1%	33.2%	36.8%	57.7%	–	98.6%	44.2%	85.1%	86.7%	82.4%	64.3%	91.9%	91.8%	–
C=C(C)C(=O)O[C@H]1C[C@@]2(C)OC(=CC2=O)[C@H](C)[C@H](O)[C@H]2OC(=O)C(=C)[C@@H]21	43.1%	73.6%	73.9%	53.9%	31.9%	131%	7.85% (active)	76.6%	38.1%	27.1%	71.9%	98.6%	82.3%	89.7%	20.1%	95.4%	84.1%	–	69.7%	–
O=C(NNc1nc2cc(F)c(F)cc2n2cccc12)c1ncccn1	34.5%	17.3%	23.9%	17.7%	12.7%	17.7%	12.7%	16.6%	18.7%	20.8%	21.9%	49.6%	13.4%	–	–	49.1%	10.1%	48.6%	20.5%	–
CC1(C)CC[C@]2(C(=O)O)CC[C@]3(C)C(=CCC4[C@@]5(C)C[C@@H](O)[C@@H]6OC(c7ccccc7O)OC[C@@]6(C)C5CC[C@]43C)C2C1 (stereo not given in full)	85.7%	39.9%	60.1%	54.8%	25.3%	–	46.8%	39.2%	53.3%	55.4%	53.1%	103%	63.6%	80%	47.4%	80.6%	34.6%	52.2%	57.2%	–
CC1OC(O[C@@H]2[C@H](O)C(CO)OC(O[C@H]3COC(O[C@H]4CC[C@]5(C)[C@H]6CC[C@]78OC[C@@]9(CCC(C)(C)C[C@H]97)[C@H](O)C[C@@]8(C)[C@]6(C)CC[C@H]5C4(C)C)[C@@H](OC4OC(CO)[C@@H](O)[C@@H](O)[C@@H]4O)[C@@H]3O)[C@H]2OC2OC[C@@H](O)[C@@H](O)[C@@H]2O)[C@@H](O)[C@@H](O)[C@H]1O (stereo not given in full)	-81.4% (active)	-64% (active)	–	-90.8% (active)	-92.5% (active)	-86.5% (active)	-60% (active)	-61.1% (active)	-51.3% (active)	-46.3% (active)	-69% (active)	-69% (active)	-74.1% (active)	-94.3% (active)	-89.8% (active)	-54.4% (active)	-44.2% (active)	-93.8% (active)	-66.3% (active)	-95.9% (active)
C=C(C)C(=O)O[C@H]1C[C@@]2(C)OC(=CC2=O)/C(C)=C\[C@H]2OC(=O)C(=C)[C@H]12	-28% (active)	21.1%	–	-88.9% (active)	-11.7% (active)	21%	-31.8% (active)	-4.17% (active)	-19.6% (active)	-15.3% (active)	4.8% (active)	-56.4% (active)	36.1%	77%	-72.1% (active)	21.9%	15.7%	-76.3% (active)	7.34% (active)	5.49% (active)
CNC(=O)c1cc(Oc2ccc3nc(NC(=O)c4ccc(CN5CCN(C)CC5)c(C(F)(F)F)c4)sc3c2)ccn1	98.7%	59.3%	76.4%	58.5%	76.9%	80.3%	49.9%	39.2%	-4.18% (active)	19.6%	73.8%	80.7%	52.4%	87.1%	–	52.9%	78%	104%	80.1%	–
O=C(NNc1nc2cc(F)c(F)cc2n2cccc12)c1cccnn1	19.3%	7.06% (active)	15.8%	13.3%	10.2%	14.2%	7.8% (active)	7.86% (active)	11.8%	9.62% (active)	19.8%	42.5%	4.78% (active)	–	7.39% (active)	29.3%	-0.232% (active)	39.5%	14.4%	–
N#C/C(=C\c1ccc2ccccc2c1)C(=O)Nc1sc2c(c1C#N)CCC2	100%	94.8%	95.5%	78.2%	104%	93.9%	103%	101%	90.9%	105%	100%	111%	105%	99.8%	–	104%	103%	108%	107%	–
